Bioassay records from PubChem BioAssay.
This is a sample that favours compounds with a hit; in the whole collection about 4.3% have one here.
rCAG RNA binder = binders of r(CAG) RNA repeats, primary screen, biochemical, fluorescence. r(CAG) RNA repeat, TO-PRO-1 dye displacement fluorescence. inhibition, % at 3 µM. 1.3% of 370,000 active;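 active = inhibition above the plate cutoff, the mean of all test compounds on that plate plus 3 SD, cut at about 35% in these data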;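 also: 0% = DMSO alone and 100% = 100 µM mitoxantrone as full dye displacement; higher means more dye released from RNA so lower well fluorescence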
FAS TE block = FAS thioesterase domain inhibitors, primary screen, biochemical, fluorescence intensity, uHTS; Fatty acid synthase (Homo sapiens), P49327; recombinant FAS-TE, OMFH fluorogenic substrate, fluorescence endpoint; inhibition, % at 15 µM; 0.67% of 360,000 active;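 active = compounds whose normalised, plate-corrected inhibition of enzyme fluorescence in the single-dose primary screen is 50% or more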;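 also: 0% = DMSO with enzyme and 100% = substrate without enzyme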
Target sequence (P49327 whole entry, looked up, the tested form may be a part): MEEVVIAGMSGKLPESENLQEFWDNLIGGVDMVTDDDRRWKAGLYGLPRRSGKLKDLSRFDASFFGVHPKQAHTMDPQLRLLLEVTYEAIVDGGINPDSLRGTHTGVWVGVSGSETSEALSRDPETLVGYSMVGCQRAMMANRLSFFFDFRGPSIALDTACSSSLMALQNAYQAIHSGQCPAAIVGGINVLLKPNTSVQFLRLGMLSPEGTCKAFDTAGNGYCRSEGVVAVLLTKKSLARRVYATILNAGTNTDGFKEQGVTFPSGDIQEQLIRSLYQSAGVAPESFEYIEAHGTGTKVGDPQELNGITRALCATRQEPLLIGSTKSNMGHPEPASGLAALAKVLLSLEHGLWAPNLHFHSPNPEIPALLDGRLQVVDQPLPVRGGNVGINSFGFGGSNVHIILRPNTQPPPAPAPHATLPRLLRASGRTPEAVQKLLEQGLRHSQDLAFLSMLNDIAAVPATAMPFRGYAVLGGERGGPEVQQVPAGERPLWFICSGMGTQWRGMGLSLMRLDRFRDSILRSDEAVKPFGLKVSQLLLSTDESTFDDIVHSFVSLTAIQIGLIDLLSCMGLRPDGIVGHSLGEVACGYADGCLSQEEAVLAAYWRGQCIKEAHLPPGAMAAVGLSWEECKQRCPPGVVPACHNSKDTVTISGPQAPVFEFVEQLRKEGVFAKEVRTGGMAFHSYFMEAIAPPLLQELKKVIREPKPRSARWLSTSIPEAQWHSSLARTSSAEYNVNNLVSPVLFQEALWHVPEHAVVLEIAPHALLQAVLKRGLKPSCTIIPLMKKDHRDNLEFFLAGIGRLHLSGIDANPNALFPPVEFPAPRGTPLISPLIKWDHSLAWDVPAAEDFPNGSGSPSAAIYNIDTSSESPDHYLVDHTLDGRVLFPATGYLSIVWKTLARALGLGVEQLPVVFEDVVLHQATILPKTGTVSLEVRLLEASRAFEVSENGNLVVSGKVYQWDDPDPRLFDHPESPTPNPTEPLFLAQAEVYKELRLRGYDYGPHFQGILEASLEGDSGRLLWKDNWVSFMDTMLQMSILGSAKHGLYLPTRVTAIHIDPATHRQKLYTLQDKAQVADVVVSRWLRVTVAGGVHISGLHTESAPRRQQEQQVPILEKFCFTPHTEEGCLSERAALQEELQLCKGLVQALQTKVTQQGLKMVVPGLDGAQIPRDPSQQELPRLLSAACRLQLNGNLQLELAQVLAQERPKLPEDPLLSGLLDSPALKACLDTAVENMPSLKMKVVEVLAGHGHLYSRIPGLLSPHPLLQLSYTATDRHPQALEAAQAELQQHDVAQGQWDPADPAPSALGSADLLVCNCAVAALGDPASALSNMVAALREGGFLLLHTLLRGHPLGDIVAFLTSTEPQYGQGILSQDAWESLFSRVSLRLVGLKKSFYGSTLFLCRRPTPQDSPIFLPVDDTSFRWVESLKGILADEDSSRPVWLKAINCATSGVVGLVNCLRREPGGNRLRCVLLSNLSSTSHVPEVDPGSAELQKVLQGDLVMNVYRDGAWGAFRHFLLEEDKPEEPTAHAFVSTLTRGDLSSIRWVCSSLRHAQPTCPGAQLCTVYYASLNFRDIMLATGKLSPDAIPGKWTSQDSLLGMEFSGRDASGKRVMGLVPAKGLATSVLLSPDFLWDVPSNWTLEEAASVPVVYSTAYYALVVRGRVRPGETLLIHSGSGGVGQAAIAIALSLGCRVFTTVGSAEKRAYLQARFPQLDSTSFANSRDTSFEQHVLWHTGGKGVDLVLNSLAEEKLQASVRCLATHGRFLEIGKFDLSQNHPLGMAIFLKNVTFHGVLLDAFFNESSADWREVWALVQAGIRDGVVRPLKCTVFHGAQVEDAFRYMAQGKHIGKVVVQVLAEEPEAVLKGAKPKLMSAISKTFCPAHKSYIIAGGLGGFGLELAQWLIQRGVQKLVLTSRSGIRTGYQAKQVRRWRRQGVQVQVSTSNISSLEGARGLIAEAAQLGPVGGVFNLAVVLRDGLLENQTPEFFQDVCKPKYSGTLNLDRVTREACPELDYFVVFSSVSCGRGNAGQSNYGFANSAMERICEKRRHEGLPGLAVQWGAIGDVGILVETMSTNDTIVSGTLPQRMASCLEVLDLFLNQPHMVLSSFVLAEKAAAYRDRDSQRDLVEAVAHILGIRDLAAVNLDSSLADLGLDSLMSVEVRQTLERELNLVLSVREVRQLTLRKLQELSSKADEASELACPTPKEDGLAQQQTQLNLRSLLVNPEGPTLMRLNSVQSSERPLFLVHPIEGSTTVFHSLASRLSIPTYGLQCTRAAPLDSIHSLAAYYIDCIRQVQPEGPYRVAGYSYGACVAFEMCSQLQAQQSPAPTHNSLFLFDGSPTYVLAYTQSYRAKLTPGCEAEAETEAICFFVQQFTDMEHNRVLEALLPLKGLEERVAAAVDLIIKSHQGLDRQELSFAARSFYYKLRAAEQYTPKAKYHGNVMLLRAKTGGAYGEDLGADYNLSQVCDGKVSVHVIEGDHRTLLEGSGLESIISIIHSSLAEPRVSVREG
NadD block = inhibitors of S. aureus NadD, primary screen, biochemical, colorimetric, uHTS | Nicotinate-nucleotide adenylyltransferase NadD (Staphylococcus aureus N315) | purified NadD enzyme, colorimetric absorbance read-out | inhibition, % at 20 µM | 0.78% of 360,000 active | AID 602399, 2012; in the data active = inhibition above about 26%
NR3A LBD binder = binders of NR3A ligand-binding domain, primary screen, biophysical, differential scanning fluorimetry, uHTS; NR3A LBD differential scanning fluorimetry, Tm shift; 0% = protein alone, 100% = glycine-bound protein; AID 1259313, 2017; Glutamate receptor ionotropic, NMDA 3A (GRIN3A) ligand-binding domain; 2.5% of 340,000 active; Tm shift relative to glycine control, % at 25 µM;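 active = melting temperature shift of at least 10% of the positive control shift, at one fixed dose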
* marks the source's active call; other numbers are inactive results; . = no result given.

SMILES	rCAG RNA binder	FAS TE block	NadD block	NR3A LBD binder
CN=c1scc(-c2cccs2)n1/N=C/c1ccccc1O	5	25	-2	-5
N#Cc1nc(Nc2cccc(Cl)c2)c2ncn(C3CCCC3)c2n1	4	24	0	11*
O=C(Nc1ccc(Nc2ccccc2)cc1)c1cccc(F)c1	2	23	-8	29*
COc1ccc(S[C@]2(C(=O)N(C)C)CC(=O)N[C@@H]2c2ccc(OC)cc2)cc1	5	.	.	.
Nc1c2c(nc3ccc(Br)cc13)N(c1ccccc1)CC2	16	10	12	10*
O=C(N/N=C/c1ccccn1)c1cc(-c2cccc3ccccc23)n[nH]1	3	18	9	-14
Cc1ccc(S(=O)(=O)Nc2cc(=O)[nH]c(SCc3ccc(Cl)cc3)n2)cc1	3	16	-4	11*
O=C(COc1cccc(C(F)(F)F)c1)Nc1ccc2[nH]ncc2c1	-2	-5	-3	18*
COc1ccc(CNS(=O)(=O)c2ccccc2Br)c(OC)c1	3	.	.	.
CCOC(=O)N1CCN(C(=O)c2ccc(OC)c(OC)c2)CC1	-1	-8	-4	2
O=C(N/N=C/c1ccc(-c2ccc(Br)cc2)o1)c1ccc2c(c1)OCO2	12	2	19	11*
Cc1ccc(CNC(=O)c2ccccc2NS(C)(=O)=O)cc1	1	-1	-5	-1
C[C@@H]1C=CCCO[C@]12C(=O)N(CC1CC1)c1cccc(Br)c12	-2	.	.	.
CC1(C)CC(=O)C(C(c2ccc(F)cc2)C2C(=O)CC(C)(C)CC2=O)C(=O)C1	0	-7	1	1
CC1=NN(c2nc(-c3ccc(C)cc3)cs2)C(=O)C1N=Nc1ccc(C(N)=O)cc1 (stereo unspecified)	27	4	8	27*
COc1ccc(/C=N/Nc2ccc([N+](=O)[O-])cc2)cc1O	20	-13	-9	27*
O=C(Nc1cccc(O)c1)c1cc(-c2ccccc2Cl)on1	7	5	-6	30*
NC(N)=NCCCC(NC(=O)c1ccccc1)C(=O)Nc1ccc([N+](=O)[O-])cc1 (stereo unspecified)	23	11	-7	16*
O=C(NCc1ccccc1Cl)c1cnccn1	1	-3	1	-4
C=CCN1C(=O)[C@@H](CC(=O)N2CCC(c3ccccc3)CC2)[C@]2(C(=O)OC)CCCCC=C12	2	.	.	.
N/C(=N\OC(=O)c1ccc(Br)cc1)c1cccc([N+](=O)[O-])c1	-3	25	-2	7
CC(=O)Oc1ccc(-c2csc(Nc3ccc(Cl)cn3)n2)cc1	5	2	-4	32*
OCCNCc1cc(Br)ccc1OCc1ccccc1	3	-7	-10	13*
CC(=O)c1ccc(NC(=S)NCCc2cccc(Cl)c2)cc1	4	18	-11	26*
CC(=O)c1ccc(NC(=O)COc2ccccc2C(=O)Nc2ccccc2)cc1	15	17	-6	15*
SMILES	rCAG RNA binder	FAS TE block	NadD block	NR3A LBD binder
CC(=O)c1ccc(NC(=O)C2CCN(S(=O)(=O)c3ccc4c(c3)N(C(C)=O)CCO4)CC2)cc1	2	-3	-3	19*
O=C(Nc1cccnc1)c1noc2c1CCCC2	-1	-7	-11	11*
COc1cccc(C2NC(=S)N(Cc3ccccc3)C(C)=C2C(C)=O)c1 (stereo unspecified)	2	.	.	.
COc1cc(CN(C2CC2)S(=O)(=O)c2ccccc2Br)cc(OC)c1	1	23	-6	14*
COc1ccc(OC)c(S(=O)(=O)N2CCCC(C(=O)N3CCN(Cc4ccccc4)CC3)C2)c1 (stereo unspecified)	1	.	.	.
Cc1ccc(SCc2c(C(=O)N/N=C/c3ccoc3)nnn2-c2nonc2N)cc1	10	9	9	12*
O=C(Nc1ccc(S(=O)(=O)Nc2ncccn2)cc1)c1cccc(Br)c1	-1	-4	-5	-2
CCC(=O)Nc1nnc(SCc2ccc(F)cc2)s1	-3	-3	11	-7
COc1cc(NC(=O)CSc2nc3ccccc3c(=O)n2C)ccc1NC(=O)c1ccco1	11	-7	2	13*
Cc1ccc(OC(C)C(=O)Nc2ccc(C)c(S(=O)(=O)Nc3ccc(C)cc3C)c2)cc1 (stereo unspecified)	5	42	1	12*
Nc1nc2c(ncn2[C@@H]2O[C@H](C(=O)NCCCN3CCCC3=O)[C@@H](O)[C@H]2O)c(=O)[nH]1	1	.	.	.
O=c1oc2ccccc2c(Nc2ccccc2O)c1[N+](=O)[O-]	3	-4	7	5
C=CCSc1nnc2c(n1)OC(c1c(C)[nH]n(-c3ccccc3)c1=O)Nc1ccccc1-2 (stereo unspecified)	41*	5	14	-1
COc1ccc(CCN=C(C)c2cc(C)c(C)cc2O)cc1OC	5	-3	-6	15*
S=c1[nH]c2ccc3ccccc3c2[nH]1	4	-8	3	-1
O=C(Nc1ccc(Nc2ccccc2)cc1)c1ccc(Br)o1	7	26	-5	21*
COc1ccc(NC(=O)c2cc(-c3ccccc3)nc3c2c(C)nn3-c2ccccc2)c(OC)c1	4	27	11	13*
O=C(NCCCSc1ccccc1)c1cc(Cl)ccc1O	6	11	-4	12*
Cc1ccc(/C=N/NC(=O)c2nnn(-c3nonc3N)c2C(C)C)s1	1	-2	-7	11*
COC(=O)[C@]12C[C@H](CC(=O)NCc3ccc(C)o3)C(=O)N(CCC3=CCCCC3)C1=C[C@H](C1CCCC1)O[C@@H]2C	6	.	.	.
COc1ccc(C(=O)c2ccc3oc(-c4ccc(OC)cc4)c(-c4ccc(O)cc4)c3c2)cc1	4	18	15	11*
COc1c(O)ccc(/C=C(\C#N)c2nc3ccccc3[nH]2)c1[N+](=O)[O-]	16	4	-1	23*
N#Cc1ccc(/C=C/C(=O)c2ccccc2)cc1	-1	-2	-9	12*
COc1cccc(/C=N/NC(=O)c2cc(-c3ccccn3)nc3ccccc23)c1O	19	14	48*	-11
CCN1C(=O)[C@H]2[C@@H](c3ccc(-c4ccc(F)cc4)c(OC)c3)N[C@@](CC(C)C)(C(=O)OC)[C@H]2C1=O	0	.	.	.
Cc1cc2ncn(/N=C/c3cccnc3)c2cc1C	-2	3	0	-3
